# Experimental data as given in PubChem BioAssay.
# A number with no mark means an inactive call. Active and inactive are the calls of the source.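 How the source made its calls: active means inhibition above 50%; inactive means the rest.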
# Assay: HepG2 cytotoxicity, primary screen, cytotoxicity control for P. falciparum antimalarial project, cell-based, ATP luminescence (AID 2303);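 further: 0% = DMSO wells and 100% = digitonin-killed cells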
# Settings: HepG2 viability, 24-48 h, at 10 µM, stronger effect = higher value
row,Compound,inhibition
1,Cc1[nH]c(C)c(-c2ccc(OCc3cc(C(F)(F)F)cc(C(F)(F)F)c3)nc2)c(=O)c1Cl,19%
2,COc1cc(C)c(NC(=O)c2cccc3c(=O)c(C)c(-c4ccccc4)oc23)cc1OC,96% (active)
3,Cc1c(CNCCCNc2cc(=O)c3ccccc3[nH]2)sc(C(F)F)c1Br,0%
4,C[C@@H](C(N)=O)N1CCCCC1c1ccc(OCc2cccc(F)c2)cc1 (some centres undefined),79% (active)
5,O=[N+]([O-])c1ccc2c(-c3ccccc3)c(-c3ccccc3)n(O)c2c1,8%
6,CN1CCC(c2c[nH]c3ccc(NC(=O)Nc4ccc(-c5ccncc5)cc4Cl)cc23)CC1,31%
7,O=C(Nc1ccc(Cl)c(Cl)c1)N1CCc2cc3nccc(N4CCN5CCC[C@H]5C4)c3cc21,2%
8,CNC(=O)c1cnc(Nc2ccc(OCC(O)CN(C)C)cc2)nc1Nc1cccc(OC)c1 (centres undefined),31%
9,CC(=O)Nc1ccc(CN(Cc2ccc(OC(C)(C)C)cc2)Cc2ccc3c(c2)OCCO3)cc1,7%
10,O=C(NCC1CCC(C(=O)NCc2cccc(C(F)(F)F)c2)CC1)c1ccc(O)c(-c2ccc(Cl)c(Cl)c2)c1 (centres undefined),5%
11,CC1(C)N=C(N)N=C(N)N1c1ccc(Cl)c(Cl)c1,67% (active)
12,CCOc1ccc(-c2cc3nc(C4CCNCC4)c(C(=O)Nc4ccc(C)cc4Cl)cn3n2)cc1,63% (active)
13,O=C(/C=C/c1ccc(Cl)c(Cl)c1)NCCCCCN1CCCC(C(=O)Nc2cccc(Cl)c2)C1 (centres undefined),41%
14,N#Cc1cccc(-c2cccc(C(=O)NC3CCC(CCN4CCc5ccc(C#N)cc5CC4)CC3)c2)c1 (centres undefined),31%
